# Measurements: the supplement of paper PMC8728848
# Only a selection was taken, and the strongest signals are over-represented in it overall.
# B1: DC-ASPGR (Homo sapiens), CLC10_HUMAN (protein)
# chain: LDQNSKFQRDLVTLRTDFSNFTSNTVAEIQALTSQGSSLEETIASLKAEVEGFKQERQAVHSEMLLRVQQLVQDLKKLTCQVATLNNNASTEGTCCPVNWVEHQDSCYWFSHSGMSWAEAEKYCQLKNAHLVVINSREEQNFVQKYLGSAYTWMGLSDPEGAWKWVDGTDYATGFQNWKPGQPDDWQGHGLGGGEDCAHFHPDGRWNDDVCQRPYHWVCEAGLGQTSQESHVEPKSCDKTHTCPPCPAPELLGGPSVFLFPPKPKDTLMISRTPEVTCVVVDVSHEDPEVKFNWYVDGVEVHNAKTKPREEQFNSTYRVVSVLTVLHQDWLNGKEYKCKVSNKGLPSSIEKTISKAKGQPREPQVYTLPPSQEEMTKNQVSLTCLVKGFYPSDIAVEWESNGQPENNYKTTPPVLDSDGSFFLYSRLTVDKSRWQEGNVFSCSVMHEALHNHYTQK
# Experiments:
# Experiment in all cases: glycan array binding signal (z-score within array); higher = stronger binding
# Conditions in all cases: glycan notation: IUPAC condensed, linker removed
# [1] = target: Fuc(a1-2)Gal(b1-3)GlcNAc(b1-2)Man(a1-3)[Fuc(a1-2)Gal(b1-3)GlcNAc(b1-2)Man(a1-6)]Man(b1-4)GlcNAc(b1-4)GlcNAc
# Method in brief: (§1)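 Negative Z-scores can be read as non-binding. The Z-score is calculated within each array and then averaged across arrays of one protein sequence at different concentrations or buffers and across linkers. Arrays, 3228 in all, were curated from the Consortium for Functional Glycomics database and kept only where the protein sequence was available.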
# [2] = target: Fuc(a1-2)Gal(b1-4)Glc
# Method in brief: as §1
# [3] = target: Fuc(a1-2)Gal(b1-4)GlcNAc
# Method in brief: as §1
# [4] = target: Fuc(a1-2)Gal(b1-4)GlcNAc6S
# Method in brief: as §1
# [5] = target: Fuc(a1-2)[Gal(a1-3)]Gal
# Method in brief: as §1
# [6] = target: Fuc(a1-2)[Gal(a1-3)]Gal(b1-4)Glc
# Method in brief: as §1
# [7] = target: Fuc(a1-2)[Gal(a1-3)]Gal(b1-4)GlcNAc(b1-2)Man(a1-3)[Fuc(a1-2)[Gal(a1-3)]Gal(b1-4)GlcNAc(b1-2)Man(a1-6)]Man(b1-4)GlcNAc(b1-4)GlcNAc
# Method in brief: as §1
# [8] = target: Fuc(a1-2)[GalNAc(b1-3)]Gal
# Method in brief: as §1
# [9] = target: Fuc(a1-3)GlcNAc
# Method in brief: as §1
# [10] = target: Fuc(a1-3)[Gal(b1-4)]GlcNAc
# Method in brief: as §1
# [11] = target: Fuc(a1-3)[GalNAc(b1-4)]GlcNAc
# Method in brief: as §1
# [12] = target: Fuc(b1-3)GlcNAc
# Method in brief: as §1
# [13] = target: Gal(a1-2)Gal
# Method in brief: as §1
# [14] = target: Gal(b1-3)[Fuc(a1-4)]GlcNAc(b1-2)Man(a1-3)[Gal(b1-3)[Fuc(a1-4)]GlcNAc(b1-2)Man(a1-6)]Man(b1-4)GlcNAc(b1-4)[Fuc(a1-6)]GlcNAc
# Method in brief: as §1
# [15] = target: Gal(b1-4)GlcNAc(b1-3)Gal(b1-4)[Fuc(a1-3)]GlcNAc(b1-3)Gal(b1-4)[Fuc(a1-3)]GlcNAc
# Method in brief: as §1
# [16] = target: Gal(b1-4)GlcNAc(b1-6)Gal(b1-4)GlcNAc(b1-6)GalNAc
# Method in brief: as §1
# [17] = target: Gal(b1-4)GlcNAc(b1-6)GalNAc
# Method in brief: as §1
# [18] = target: Gal(b1-4)GlcNAc(b1-6)[Gal(b1-3)]GalNAc
# Method in brief: as §1
# [19] = target: Gal3S(b1-3)GalNAc
# Method in brief: as §1
# [20] = target: Gal3S6S(b1-4)GlcNAc6S
# Method in brief: as §1
# [21] = target: GalNAc(b1-4)GlcNAc
# Method in brief: as §1
# [22] = target: Glc(a1-4)Glc
# Method in brief: as §1
# [23] = target: Glc(b1-4)Glc
# Method in brief: as §1
# [24] = target: GlcA(b1-3)Gal
# Method in brief: as §1
# [25] = target: GlcNAc(a1-4)Gal(b1-4)GlcNAc(b1-3)Gal(b1-4)GlcNAc
# Method in brief: as §1
# [26] = target: GlcNAc(b1-3)GalNAc
# Method in brief: as §1
# [27] = target: GlcNAc(b1-6)GalNAc
# Method in brief: as §1
# [28] = target: Neu5Ac(a2-3)Gal6S(b1-4)GlcNAc
# Method in brief: as §1
# [29] = target: Neu5Ac(a2-6)Gal(b1-4)GlcNAc
# Method in brief: as §1
# [30] = target: Neu5Ac(a2-8)Neu5Ac(a2-8)Neu5Ac(a2-3)Gal(b1-4)Glc
# Method in brief: as §1
# [31] = target: Neu5Ac9Ac(a2-3)Gal(b1-4)GlcNAc
# Method in brief: as §1
binder,measurement,setting,value
B1,glycan array binding signal (z-score),[1],-0.074
same,glycan array binding signal (z-score),[2],-0.082
same,glycan array binding signal (z-score),[3],-0.165
same,glycan array binding signal (z-score),[4],-0.177
same,glycan array binding signal (z-score),[5],-0.287
same,glycan array binding signal (z-score),[6],-0.303
same,glycan array binding signal (z-score),[7],-0.297
same,glycan array binding signal (z-score),[8],3.91
same,glycan array binding signal (z-score),[9],-0.256
same,glycan array binding signal (z-score),[10],-0.246
same,glycan array binding signal (z-score),[11],2.36
same,glycan array binding signal (z-score),[12],-0.235
same,glycan array binding signal (z-score),[13],-0.14
same,glycan array binding signal (z-score),[14],-0.15
same,glycan array binding signal (z-score),[15],-0.197
same,glycan array binding signal (z-score),[16],-0.298
same,glycan array binding signal (z-score),[17],3.86
same,glycan array binding signal (z-score),[18],-0.173
same,glycan array binding signal (z-score),[19],-0.146
same,glycan array binding signal (z-score),[20],-0.248
same,glycan array binding signal (z-score),[21],2.66
same,glycan array binding signal (z-score),[22],5.49
same,glycan array binding signal (z-score),[23],-0.27
same,glycan array binding signal (z-score),[24],-0.276
same,glycan array binding signal (z-score),[25],-0.092
same,glycan array binding signal (z-score),[26],-0.27
same,glycan array binding signal (z-score),[27],4.28
same,glycan array binding signal (z-score),[28],-0.179
same,glycan array binding signal (z-score),[29],-0.236
same,glycan array binding signal (z-score),[30],-0.244
same,glycan array binding signal (z-score),[31],-0.099
